In the library only some 6.6% were active in any assay of this set; here they are far more common.
CSC inhib: blocks cancer stem cells | cancer stem cell-like cells viability, luminescence | inhibition, % at 7.5 µM | hit rate 1.1% among 300,000 | AID 2717; in the data active = inhibition above about 75%; tested in HMLE shEcad cells
Beta cell apopt: beta cell apoptosis inhibition; hit rate 0.8% among 300,000; AID 435005; protection from apoptosis, % (no concentration beside the values); INS-1E cytokine-induced death, ATP luminescence, 48 h; percent of positive-control rescue, neutral wells zero;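 active = Every replicate reaches about 75%, or at least half do and their mean reaches it too, limit read from the data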;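 note: 0% = cytokine-treated negative control wells and 100% = positive control rescue; higher means more ATP so stronger rescue from cytokine killing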
MPTP block: blocks calcium-induced mitochondrial swelling; hit rate 1.4% among 360,000; isolated mouse mitochondria, Ca2+ swelling absorbance, 30 min; inhibition, % at 10 µM;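 active = inhibition of 50% or more, scaled per plate between neutral and stimulator controls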;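 note: 0% = DMSO wells given calcium and 100% = 1 mM EGTA wells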
Gli-Sufu block: blocks Gli-Sufu signaling in a luciferase reporter | Sufu-KO-LIGHT fibroblasts, Gli luciferase reporter luminescence | inhibition, % at 5 µM | hit rate 0.74% among 340,000 | AID 588413;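 active = inhibition above about 55%, limit read from the data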;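 note: 0% = DMSO-treated cells and 100% = wells with medium but no cells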
Mdm2-MdmX inh: human Mdm2/MdmX binding inhibition | O15151+Q00987 | SaOS-2 split-luciferase Mdm2/MdmX complementation, luminescence | inhibition, % at 8 µM | hit rate 3% among 330,000 | AID 485346;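 active = inhibition of at least 50% at 8 µM in the primary screen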
Target sequence (O15151 whole entry, looked up): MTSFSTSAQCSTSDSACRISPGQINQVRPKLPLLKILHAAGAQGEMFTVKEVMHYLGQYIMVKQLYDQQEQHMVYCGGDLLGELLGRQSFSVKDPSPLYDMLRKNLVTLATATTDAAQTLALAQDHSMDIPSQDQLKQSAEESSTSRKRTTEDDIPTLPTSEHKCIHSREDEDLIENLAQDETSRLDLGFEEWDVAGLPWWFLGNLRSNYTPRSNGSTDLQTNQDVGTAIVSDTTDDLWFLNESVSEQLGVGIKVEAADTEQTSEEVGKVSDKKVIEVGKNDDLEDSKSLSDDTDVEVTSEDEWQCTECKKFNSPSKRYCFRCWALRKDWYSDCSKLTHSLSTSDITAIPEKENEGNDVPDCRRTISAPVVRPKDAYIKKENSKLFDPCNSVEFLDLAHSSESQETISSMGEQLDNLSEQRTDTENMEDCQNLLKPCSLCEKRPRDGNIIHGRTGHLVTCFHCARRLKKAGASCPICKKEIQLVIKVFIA
Target sequence (Q00987 whole entry, looked up): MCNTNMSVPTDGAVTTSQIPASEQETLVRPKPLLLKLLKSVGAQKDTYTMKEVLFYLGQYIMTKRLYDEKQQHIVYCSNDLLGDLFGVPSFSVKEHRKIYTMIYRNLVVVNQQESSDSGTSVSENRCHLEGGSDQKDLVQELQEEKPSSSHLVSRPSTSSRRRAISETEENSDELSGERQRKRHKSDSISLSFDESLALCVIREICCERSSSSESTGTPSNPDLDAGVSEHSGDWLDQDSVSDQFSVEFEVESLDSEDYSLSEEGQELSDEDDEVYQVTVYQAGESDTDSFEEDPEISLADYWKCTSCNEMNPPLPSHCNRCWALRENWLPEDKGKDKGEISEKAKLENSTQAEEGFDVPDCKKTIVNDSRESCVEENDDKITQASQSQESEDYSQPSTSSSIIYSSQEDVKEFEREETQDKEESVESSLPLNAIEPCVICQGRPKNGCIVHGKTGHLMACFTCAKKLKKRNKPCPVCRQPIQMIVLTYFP
GRIN3A LBD mod: modulators (binders) of human NR3A ligand-binding domain. NR3A LBD differential scanning fluorimetry, Tm shift; 0% = protein alone, 100% = glycine-bound protein. Tm shift relative to glycine control, % at 25 µM. hit rate 2.5% among 340,000. AID 1259313;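 active = melting temperature shift of at least 10% of the positive control shift, at one fixed dose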
Mdm2-MdmX conf: confirmation of human Mdm2/MdmX interaction inhibitors. shares compounds with Mdm2-MdmX inh. Mdm2-MdmX binding, luminescent assay. inhibition, % at 8 µM. AID 489028. hit rate 55% among 10,000; in the data active = inhibition above about 40%
FLuc counter: inhibits full-length luciferase, flagging false Mdm2/MdmX hits; inhibition, % at 8 µM; hit rate 77% among 6,200; shares compounds with Mdm2-MdmX inh; SaOS-2 full-length luciferase counterscreen, luminescence;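 active = mean inhibition at 8 µM reaching about 37%, which flags the compound as non-specific, limit read from the data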;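 note: p53-null SaOS-2 cells with luciferase driven by a doxycycline-inducible promoter; compound on cells about two nights before reading with doxycycline added after day one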
Gli antag conf: confirmation of Gli-SUFU pathway antagonists; shares compounds with Gli-Sufu block; Sufu-KO-LIGHT cells, Gli luciferase reporter, luminescence; inhibition, % at 5 µM; hit rate 40% among 2,500;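 active = mean inhibition at 5 µM reaching about 45%, limit read from the data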;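 note: plate controls were DMSO-treated cells for no effect and wells lacking cells for full effect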
Gli cytotox: counter-screen for Gli-SUFU antagonists: cytotoxicity | Sufu-KO-LIGHT cells cytotoxicity, ATP luminescence | shares compounds with Gli-Sufu block | hit rate 32% among 2,500 | cytotoxicity, % at 5 µM;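 active = mean cytotoxicity at 5 µM above about 25%, limit read from the data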;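 note: cells exposed to compound overnight for roughly 16 to 18 hours; plate controls were DMSO wells with cells for no effect and medium without cells for full effect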
Wnt3a cs: counter-screen for Gli-SUFU antagonists: Wnt3a reporter inhibition | Wnt-LIGHT cells, Wnt3a-driven luciferase reporter, luminescence | hit rate 20% among 2,500 | inhibition, % at 6.25 µM | shares compounds with Gli-Sufu block;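 active = mean inhibition above about 25%, limit read from the data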
MPTP counter: mitochondrial membrane potential, counter-screen. isolated mitochondria, Rhodamine 123 fluorescence. hit rate 78% among 5,000. AID 624504. inhibition, % at 10 µM. shares compounds with MPTP block; in the data active = inhibition above about 22%;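 note: 0% = DMSO vehicle and 100% = positive control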
MPTP abs DR: MPTP inhibition, dose response swelling confirmation | AID 651561 | IC50, µM | isolated mitochondria swelling, absorbance | hit rate 58% among 780 | shares compounds with MPTP block; in the data active = IC50 below about 20 µM
MPTP counter DR: MPTP inhibitor counter-screen activity, dose response; hit rate 49% among 780; IC50, µM; isolated mitochondria counterscreen, fluorescence read-out; shares compounds with MPTP block; in the data active = IC50 below about 80 µM
* = called active by the depositor; · = no result shown.

SMILES	CSC inhib	Beta cell apopt	MPTP block	Gli-Sufu block	Mdm2-MdmX inh	GRIN3A LBD mod	Mdm2-MdmX conf	FLuc counter	MPTP counter	others
O=C(Nc1ccc(Cl)cc1Cl)NC1CCN(S(=O)(=O)c2ccc(F)cc2)CC1	59.7	6.7	95.6*	5.0	51.1*	21.4*	41.8*	58.6*	89.5*
N#CC1=C(N)NC(SCc2ccccc2)=C(C#N)C12CCCCC2	58.6	-4.5	68.2*	3.6	64.5*	-6.0	60.5*	72.5*	74.4*
CCN(Cc1ccccc1)C(=O)C1CCN(S(=O)(=O)c2ccc3c(c2)OCCO3)CC1	-19.6	-4.0	-0.9	-2.9	31.8	3.7	·	·	·
Cc1ccc(C(C)C)c(OCC(=O)Nc2ccc3c(c2)nc(CCN2CCCCC2)n3C)c1	13.8	52.6	72.9*	-5.0	99.0*	1.2	82.2*	59.8*	-20.1	MPTP abs DR=6.1*;MPTP counter DR=75*
CC1=C(C)/C(=N\OS(=O)(=O)c2ccccc2)C=CC1=O	3.6	113.2*	109.4*	15.5	94.8*	4.2	83.6*	52.5*	99.1*
CCC(=O)c1ccc2c(c1)N(CCCN(C)C)c1ccccc1S2	4.3	-4.2	71.7*	10.9	55.1*	-1.7	14.8	·	-14.6
CCOC(=O)NC(=O)/C(C#N)=N\Nc1cccc(Cl)c1	36.6	0.8	92.8*	1.5	58.6*	-1.4	63.6*	57.9*	72.9*
CCN1CCN(c2ccc(NC(=O)CCc3c(C)nc4c(-c5ccccc5)c(C)nn4c3C)cc2)CC1	54.4	·	53.9*	·	88.7*	-0.6	43.6*	66.4*	-24.6	MPTP abs DR=14.9*;MPTP counter DR=>80
COC(=O)[C@@]12CCCN1[C@H](c1ccc(-c3ccc(F)cc3)cc1)[C@H]1C(=O)N(C)C(=O)[C@H]12	7.4	-0.2	-0.1	0.5	25.9	-1.1	·	·	·
C=CC(C)(C)c1c(O)c(CC=C(C)C)c(O)c2c(=O)c3ccc(O)c(O)c3oc12	-7.0	106.7*	84.9*	37.8	91.8*	32.7*	85.6*	54.9*	40.0*
CCOc1ccc([N+](=O)[O-])cc1CNC1CCCCCCC1	51.4	2.4	0.3	51.8	-8.3	-1.0	·	·	·	Gli antag conf=20.7;Gli cytotox=7.0;Wnt3a cs=-19.1
COc1cc(Cl)cc2c1Sc1ccccc1/C2=C/CCN(C)C	63.0	·	82.2*	11.0	68.6*	0.3	13.1	·	-4.2
O=C(CN1C(=O)NC2(CCCC2)C1=O)Nc1nc2c(F)cc(F)cc2s1	0.1	-2.8	2.4	-7.4	-53.5	-0.4	·	·	·
O=C(COc1ccc(Cl)cc1)OCc1ccc(Cl)cc1	·	·	-0.4	10.4	·	-1.0	·	·	·
Cc1ccsc1C(=O)OCC(=O)NC1CCCCC1C (centres undefined)	·	·	0.0	-0.6	-4.7	3.7	·	·	·
O=C(N/N=C\c1cc(Br)ccc1O)c1ccc(S(=O)(=O)N2CCCCC2)cc1	103.7*	100.3*	66.5*	77.4*	70.3*	8.0	75.0*	21.3	53.4*	Gli antag conf=75.6*;Gli cytotox=29.9*;Wnt3a cs=73.5*

High-throughput results deposited in PubChem by several laboratories.
